# Compounds with a hit are over-represented: about 3.1% of the library has one in this group of screens.
# PLK1 PBD block: PLK1 (human) polo-box domain binding inhibition; P53350; Plk1 PBD binding of FITC phosphopeptide, fluorescence polarization; Potency, µM, for inactives: max response, negative = inhibition, usual class: inhibitors; 360,000 tested, 2.8% active; further: potency means the concentration at half of the fitted maximal effect; series mostly up to about 57 µM; on the % scale 0 is the no-effect control and ±100 the full control effect; nearly all actives have a fitted effect of over 65% in size
# TSHR antag: antagonists of human thyroid stimulating hormone receptor. TSHR-expressing cells, TSH-stimulated cAMP HTRF, 2 h; hits give low values. P16473. 330,000 tested, 0.2% active. activity change, negative = inhibition, % at 11.5 µM;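 active means activity change below a set negative limit, meaning inhibition stronger than a set level, cut at about -70% in these data; inconclusive means activity change between two set negative limits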; further: on the % scale 0 is the no-effect control and ±100 the full control effect
#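 Freshly harvested TSHR cells receive pin-tooled compound, then EC80 TSH at 4nM final. After 2 hours at 37 deg C, antibody in lysis buffer and cAMP-d2 are added; 30 minutes at ambient temperature precede the HTRF read.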
# Vif-A3F inh: inhibitors of Vif-A3F interaction; 390,000 tested, 0.2% active; Potency, µM (doses to about 46.1 µM), inactives show at the top dose activity, negative = active; HeLa A3F-eYFP + Vif (tagged APOBEC3F with the HIV-1 protein that degrades it), YFP fluorescence increase; further: potency means the concentration at half of the fitted maximal effect; % of control where 0% means no effect; nearly all actives have a fitted effect of over 65% in size
#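 HeLa cells stably expressing A3F-eYFP plus Vif, plated and incubated overnight at 37 deg C, then exposed to compounds overnight at 37 deg C. Blocked degradation read as raised yellow fluorescence (Ex 488/Em 500-530).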
# Vif-APOBEC3G blk: blocks the Vif interaction with human APOBEC3G; Q9HC16; HeLa A3G-eYFP + Vif (tagged APOBEC3G with the HIV-1 protein that degrades it), YFP fluorescence, overnight; Potency, µM (series often up to 46.1 µM), for the others: at the highest dose activity, negative = active, hits mostly inhibitors; 410,000 tested, 0.076% active; further: potency means the concentration at half of the fitted maximal effect; on the % scale 0 is the no-effect control and ±100 the full control effect; nearly all actives have a fitted effect of over 60% in size
# Target sequence (Q9HC16 whole entry, looked up): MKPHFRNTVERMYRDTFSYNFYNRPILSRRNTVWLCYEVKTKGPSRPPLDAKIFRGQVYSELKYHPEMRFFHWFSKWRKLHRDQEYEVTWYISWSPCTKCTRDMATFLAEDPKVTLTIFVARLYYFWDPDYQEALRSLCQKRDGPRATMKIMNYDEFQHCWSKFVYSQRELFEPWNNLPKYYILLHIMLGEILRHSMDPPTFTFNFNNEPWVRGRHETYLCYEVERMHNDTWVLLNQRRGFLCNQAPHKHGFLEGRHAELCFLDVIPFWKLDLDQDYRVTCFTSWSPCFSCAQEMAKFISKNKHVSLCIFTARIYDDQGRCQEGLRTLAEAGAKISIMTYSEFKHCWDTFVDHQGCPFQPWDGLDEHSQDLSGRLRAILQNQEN
#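 Read-out is eYFP fluorescence (Ex 488/Em 500-530) from Vif-expressing HeLa A3G-eYFP cells; more signal means A3G escaped Vif-mediated degradation. Cells plated overnight, compound pinned in, incubated overnight at 37 deg C.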
# VDR inh: vitamin D3 receptor (human) inhibition; P11473; VDR-SRC2-3 peptide fluorescence polarization, 2 h; Potency, µM, inactives show max response, negative = inhibition, most hits filed as inhibitors; 400,000 tested, 0.93% active; further: potency means the concentration at half of the fitted maximal effect; on the % scale 0 is the no-effect control and ±100 the full control effect
#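 Measured by FP: displacement of SRC2-3 coactivator peptide from VDR by library compounds, following a two-hour ambient incubation.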
# USP1-UAF1 confirm: blocks human USP1/UAF1 cleavage of Ub-Rhodamine. shares compounds with VDR inh. Ub-Rhodamine cleavage, fluorescence kinetic read. Potency, µM (doses to about 56.8 µM), without a hit: at the highest dose activity change, negative = inhibition, most hits filed as inhibitors. 50 tested, 50% active. AID 540327
# VDR confirm: inhibits human vitamin D receptor, primary hit validation; shares compounds with VDR inh; VDR-coactivator inhibition assay, qHTS confirmation; Potency, µM, usual class: inhibitors; 840 tested, 89% active; further: potency means the concentration at half of the fitted maximal effect
# VDR FP fluor: blocks human VDR-coactivator binding in fluorescein assay; VDR-coactivator binding, fluorescein fluorescence polarization; 840 tested, 48% active; Potency, µM (highest dose often 57.1 µM), for inactives: at the top dose activity change, negative = inhibition, actives largely listed as inhibitors; shares compounds with VDR inh; further: potency means the concentration at half of the fitted maximal effect
# VDR bla reporter: VDR (human) inhibition, cell-based beta-lactamase validation; 840 tested, 23% active; VDR beta-lactamase reporter cells, FRET ratio; cells co-treated with VDR agonist LG190178; Potency, µM (highest dose often 46.1 µM), without a hit: top-dose activity change, negative = inhibition, hits mostly inhibitors; shares compounds with VDR inh; further: potency means the concentration at half of the fitted maximal effect; on the % scale 0 is the no-effect control and ±100 the full control effect
# VDR cytotox: cytotoxic in counter-screen for VDR inhibitors; cytotoxicity counter-screen, cell viability, qHTS; 840 tested, 18% active; Potency, µM (titrated, usually from 48.3 µM), for the others: at the top dose activity change, negative = cytotoxicity, usual class: cytotoxic; shares compounds with VDR inh;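 further: potency means the concentration at half of the fitted maximal effect; plate controls were DMSO for no effect and high-concentration cycloheximide for full effect; nearly all actives have a fitted effect of over 75% in size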
# * = called active by the depositor; ? = inconclusive; · = not tested or not shown. Unless noted, the call rests on the fitted dose curve; in most records, active means well fitted curve in the direction sought with a large enough effect; inconclusive means small, poorly fitted or top-dose-only effect, or another doubt; inactive means no such curve, though single readings can be large; an effect the other way counts as inactive or inconclusive.
SMILES,PLK1 PBD block,TSHR antag,Vif-A3F inh,Vif-APOBEC3G blk,VDR inh,VDR confirm,VDR FP fluor,VDR bla reporter,VDR cytotox,others
CCOC(=O)/C(=C/c1ccc(OC(F)F)cc1)C1=Nn2c(nnc2-c2ccc(Cl)cc2)SC1,?,·,-8%,-25%,8.9µM*,3.4*,3.5µM*,?,21µM*,
CCn1c(SCC(=O)NCc2ccco2)nnc1C1CCCC1,-12%,3,1%,0%,-4%,·,·,·,·,
O=C(c1ccccc1Cl)N1CCN(CCc2ccccn2)CC1,·,·,3%,4%,2%,·,·,·,·,
Clc1cccc(-c2nnc3sc(-c4ccc5c(c4)OCO5)nn23)c1,·,3,·,·,·,·,·,·,·,
Cc1cc2c(cc1Cl)N(C(=O)Nc1ccc(Oc3cccnc3C)nc1)CC2,·,-20,·,·,-5%,·,·,·,·,USP1-UAF1 confirm=?
O=C1CCCC2=C1C1(O)C(=O)c3ccccc3C1(O)O2 (stereo not given),-11%,-14,3%,1%,?,2.5*,2.2µM*,9%,12%,
CCN(CC)c1ccc(NC(=O)c2ccccc2Br)cc1S(=O)(=O)Nc1ccccc1OC,1.5µM*,-14,-1%,-4%,22µM*,3*,2.8µM*,22%,23%,
O=C(O)c1cc(=O)c2c3nc4ccccc4oc-3cc(=O)c2[nH]1,·,·,·,-4%,?,·,·,·,·,
O=C(Oc1oc(-c2ccco2)nc1C=Nc1ccccc1)c1ccco1,3µM*,-1,-14%,-2%,28µM*,6*,?,?,-10%,
CCC1CCCCN1S(=O)(=O)c1ccc(NC(=O)c2nc(S(C)(=O)=O)ncc2Cl)cc1 (stereo not given),12µM*,-84*,6%,0%,20µM*,6*,3.2µM*,12µM*,9.2µM*,
Cc1ccc(/C=C2/SC(=O)NC2=S)o1,19µM*,10,0%,0%,35µM*,24*,22µM*,27%,-23%,
CCOC(=O)C1=C(C)N=C2SC(C(=O)OC)=CC(=O)N2C1c1ccc(F)cc1 (stereo not given),-26%,-2,-18%,-16%,22µM*,13*,?,15%,?,
COc1cccc(C(=O)c2ncc(C(F)(F)F)cc2Cl)c1,-9%,-2,0%,-1%,-6%,·,·,·,·,
CCOC(=O)c1c(NC(=O)c2ccco2)n(C2CCCCC2)c2nc3ccccc3nc12,-23%,77,2%,-9%,?,3.2*,?,-20%,-7%,
Nc1ccc(-c2nc3ccc(-c4nc5ccc(N)cc5[nH]4)cc3[nH]2)cc1,·,-15,·,4%,2%,·,·,·,·,USP1-UAF1 confirm=?
CCCCN(CCCC)c1ccc(/C=C2\C=Cc3ccccc32)cc1,·,·,·,-43%,·,·,·,·,·,
O=C1ON=C(c2ccccc2)/C1=C/c1ccc(OS(=O)(=O)c2ccccc2)cc1,6µM*,-9,-10%,-10%,?,3.5*,3.2µM*,2%,8%,
Cc1cc(Br)cn2c(Cc3ccccc3)c(-c3ccco3)nc12,-12%,·,·,-24%,·,·,·,·,·,
O=C(/C=C/c1ccccc1Cl)c1cccnc1,?,-18,·,?,45µM*,6.7*,?,?,?,
CN(C)c1ccc(C=O)cc1Cl,·,·,·,-1%,·,·,·,·,·,
CN(C)Cc1ccccc1-c1ccc2ncnc(N3CCOCC3)c2c1,·,·,·,·,1%,·,·,·,·,
Cc1nc2c(=O)[nH]c(=S)n(C)c2nc1C,3µM*,-15,3%,1%,50µM*,15*,?,-6%,?,
O=C1Nc2ccccc2/C1=C/C(=O)c1cccs1,17µM*,-19,7%,-17%,?,11*,10µM*,?,18%,
COc1cccc(/C=C/C(=O)c2cccc([N+](=O)[O-])c2)c1OC,?,-3,1%,-27%,8.9µM*,3.8*,3.2µM*,?,?,
CC(C)CCNC(=O)Cn1c(SCc2cccc(F)c2)nc2ccncc21,·,·,·,-3%,-11%,·,·,·,·,
SMILES,PLK1 PBD block,TSHR antag,Vif-A3F inh,Vif-APOBEC3G blk,VDR inh,VDR confirm,VDR FP fluor,VDR bla reporter,VDR cytotox,others
O=C(CSc1nnnn1-c1cccc2c1CCCC2)N1CCOCC1,-2%,24,1%,3%,-5%,·,·,·,·,
C=CCn1c(O)c(C2=c3ccccc3=NC2=O)s/c1=N/c1nccs1,-1%,8,-3%,4%,-2%,·,·,·,·,
O=S(=O)(c1cccc(C(F)(F)F)c1)N1CCN(c2nc(-c3cccs3)nc3cc(Cl)ccc23)CC1,·,·,·,1%,-1%,·,·,·,·,
COc1ccc(-n2nnc(C(=O)Nc3ccccc3F)c2N)cc1,·,·,2%,4%,-21%,·,·,·,·,
Cc1ccc(NS(=O)(=O)N(C)C)cc1,-5%,-4,2%,1%,10%,·,·,·,·,
c1ccc(CCc2nn3c(Cn4cnc5ccccc54)nnc3s2)cc1,6.7µM*,2,2%,-1%,?,22*,20µM*,-3%,-9%,
COc1cccc(CC2(CO)CCCN(Cc3ccc(CO)o3)C2)c1 (stereo not given),-7%,-7,4%,2%,4%,·,·,·,·,
O=C(Cc1ccccc1Cl)NC1(O)C(=O)c2ccccc2C1=O,-23%,-8,-13%,2%,50µM*,11*,-17%,8%,4%,
CC(=O)c1cc(F)c(N2CCN(C(=O)c3ccco3)CC2)cc1C,-4%,-8,2%,-5%,14%,·,·,·,·,
CCOC(=O)c1sc(=S)n(-c2cc(OC)ccc2OC)c1N,2.7µM*,12,1%,0%,20µM*,27*,3.5µM*,17%,-27%,
N#CC1=C(Nc2ccccc2Cl)SC(c2ccccc2O)NC1=O (stereo not given),?,28,?,-1%,20µM*,3.8*,?,14%,13%,
CN(C)S(=O)(=O)c1ccc(C(=O)/C=C/c2cccnc2)cc1,-3%,2,-9%,-6%,20µM*,?,?,21%,?,
CN1C(=O)CC2(C=CC(=O)C=C2OC(=O)c2ccccc2)c2ccccc21 (stereo not given),·,·,·,-5%,-20%,·,·,·,·,
CN(C)C(=O)COc1ccccc1C(=O)OCC(=O)N(CCC#N)c1ccccc1,·,·,·,0%,·,·,·,·,·,
COc1ccc(-c2ccc(OC)c(C3C4C=CCC(C)C4C(=O)N3Cc3ccccc3)c2)cc1 (stereo not given),·,·,·,-4%,-7%,·,·,·,·,
